Bioassay records deposited in PubChem BioAssay by National Center for Advancing Translational Sciences (NCATS).
Hits are enriched below; roughly 1.7% of the tested compounds scored in any of these assays.
GLP1R inv ag: GLP-1 receptor (human) inverse agonism. Potency, µM (titrated, usually from 38.3 µM), for inactives: top-dose activity change, negative = inhibition, actives largely listed as inhibitors. HEK293 GLP-1R CRE-luciferase, luminescence, 24 h; GLP-1R form is constitutively active. P43220. 410,000 compounds, 1.6% hits; note: % is set by controls: 0 for no effect and ±100 for the full control effect; nearly all actives have a fitted effect of over 55% in size
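GLP-1R inverse agonism mode: basal reporter luminescence in engineered HEK293 cells measured after one day of compound exposure at 37 deg C, with a 12 min room-temperature detection step.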
GLP-1R agonist: agonists of human GLP-1 receptor; P43220; AID 624172; HEK293 GLP-1R CRE-luciferase, luminescence, 4-6 h; cells express a hypersensitive GLP-1R form; 380,000 compounds, 0.007% hits; Potency, µM (series often up to 45.6 µM), for inactives: at the top dose activation, most hits filed as activators; note: % of control where 0% means no effect
HEK293 tox: cytotoxic in the GLP-1 receptor inverse agonist counter-screen | HEK293 cAMP-luciferase reporter cells, luminescence, 24 h | Potency, µM (titrated, usually from 38.3 µM), for the others: top-dose activity change, negative = inhibition, hits mostly inhibitors | 410,000 compounds, 0.13% hits | AID 624418;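 note: loss of luciferase light is scored as toxicity; % is set by controls: 0 for no effect and ±100 for the full control effect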
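A 23 nL compound transfer followed 12 hours of cell culture at 37 deg C; exposure then lasted 24 hr. Luciferase assay detection reagent was dispensed and plates read for luminescence after a 12 min room-temperature wait.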
PTHR1 agonist: activates the human parathyroid hormone receptor PTHR1; HEK293 GP2 PTHR1 cells, GloSensor cAMP luminescence, 1 h; Potency, µM (series often up to 115 µM), for inactives: top-dose activation, hits mostly activators; 410,000 compounds, 0.075% hits; note: nearly all actives have a fitted effect of over 55% in size
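HEK-293-derived GP2 cells expressing PTHR1 and a GloSensor cAMP reporter, 3,000/well, plated overnight, given luciferin plus IBMX (each 0.5 mM as added) for 1 h at 37 °C, then compound for 1 h at 37 °C. Luminescence was read after 15 min at room temperature.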
RGS4 inhibitor: inhibitors of human regulator of G protein signaling 4; 390,000 compounds, 0.039% hits; Transcreener GDP fluorescence polarization, RGS4-accelerated GTP hydrolysis; Potency, µM (highest dose often 114 µM), without a hit: top-dose activity change, negative = inhibition, usual class: inhibitors; AID 504845; P49798; note: % is set by controls: 0 for no effect and ±100 for the full control effect; nearly all actives have a fitted effect of over 75% in size
Target sequence (P49798 whole entry, looked up): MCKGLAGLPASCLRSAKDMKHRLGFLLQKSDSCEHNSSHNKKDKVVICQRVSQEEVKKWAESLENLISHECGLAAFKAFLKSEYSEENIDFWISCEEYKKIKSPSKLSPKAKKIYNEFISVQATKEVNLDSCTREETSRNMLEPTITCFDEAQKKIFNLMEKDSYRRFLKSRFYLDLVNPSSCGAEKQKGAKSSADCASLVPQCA
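MLSMR compounds (23 nl, pin-transferred) preincubated 10 min at room temperature with a 500nM (2x) first reagent, then RGS4 at 900nM (2x) plus Transcreener GDP mix added; fluorescence polarization (620/688 nm) read before and after 90 min at 30 °C.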
The depositor's hits bear a star; i = inactive; ? = inconclusive; . = no result shown; ! = repeats disagree; [ ] = remark or other dose. Calls come from the whole dose curve; as a rule, active = well fitted curve in the direction sought with a large enough effect; inconclusive = small, poorly fitted or top-dose-only effect, or another doubt; inactive = no such curve, though single readings can be large; an effect the other way counts as inactive or inconclusive. Potency is the fitted concentration of half-maximal effect.

SMILES | GLP1R inv ag | GLP-1R agonist | HEK293 tox | PTHR1 agonist | RGS4 inhibitor
O=C1c2ccccc2C(=O)c2ccccc21 | . | 23.4% | . | . | .
CCN1C(=O)NC(=O)/C(=C/c2cc(C)n(-c3sc(C)c(C)c3C#N)c2C)C1=O | ? | -3.8% | ? | i | ?
COc1ccccc1/C=C/CN1CCC(n2nccc2NC(=O)CCc2ccccc2)CC1 | ? | -5.6% | ? | -53.3% | 2.9%
CCOC(=O)C1=C(Cn2cnc3ccccc32)NC(=O)NC1c1cc(C)ccc1C (configuration not stated) | ? | -6.4% | 11.2µM* | i | -9.7%
C=CCc1ccccc1OCCn1c(C2CC(=O)N(Cc3ccc(F)cc3)C2)nc2ccccc21 (configuration not stated) | ? | . | -17.8% | -18.1% | 20.7%
Clc1cncc(N2CCNCC2)n1 | . | . | . | . | 4.23µM*
c1ccc2c(c1)[IH]c1ccccc1-2 | 4.47µM* | -10.9% | ? | -12.0% | -10.0%
c1ccc(Nc2nc(NCC3CCCO3)c3ccccc3n2)cc1 (configuration not stated) | 8.91µM* | -2.0% | ? | -25.0% | ?
c1ccc(N2CCN(c3ncnc4c3nc3n4CCCCC3)CC2)cc1 | -8.4% | 2.4% | -7.9% | -36.3% | 10.9%
Cc1ccsc1C(=O)C1CCCN(Cc2ccc(-n3cccn3)cc2)C1 (configuration not stated) | 10µM* | 5.8% | -14.0% | -17.5% | -28.6%[11.4 µM]
CCN(CC)C(=O)c1ccc(NC(=O)c2cn(-c3ccccc3)nc2-c2ccc(OC)cc2)cc1 | 4.47µM* | 9.5% | 2.8% | i | -16.0%
CC(C)c1ccc(C(=O)N2CCCC(c3cc(C(=O)Nc4ccccc4Cl)no3)C2)cc1 (configuration not stated) | 7.4% | 2.8% | -3.2% | -77.5% | .
Cc1ccsc1C(=O)C1CCCN(Cc2cccc(OCCO)c2)C1 (configuration not stated) | -9.9% | 11.0% | -13.2% | i | 7.9%
C=C1C(=O)O[C@@H]2C[C@@H](C)[C@@H]3C=CC(=O)[C@@]3(C)[C@@H](OC(C)=O)[C@H]12 | 4.47µM* | -22.7% | ? | -49.3% | -52.1%
Cc1cccc(C(=O)N2CCC(=O)N(C(COCc3cccc(Cl)c3)Cc3ccccc3)CC2)c1 (configuration not stated) | 8.91µM* | 3.8% | -8.1% | i | -11.2%
COc1ccccc1OCCCn1cc(C(=O)C2CC2)c2ccccc21 | -3.5%[0.307 µM] | 8.1% | 2.3%[0.307 µM] | -6.0% | -24.0%
